Screens as filed in PubChem.
Sampled rows, rich in hits. Any-hit rate of the full collection: about 21%.
Pf growth 96h: P. falciparum growth inhibition at 96 hours; P. falciparum luciferase reporter growth, 96 h; Potency, µM (titrated, usually from 28.7 µM), without a hit: top-dose activity change, negative = inhibition, usual class: inhibitors; 320,000 tested, 6.9% active; AID 504834; further: potency means the concentration at half of the fitted maximal effect; on the % scale 0 is the no-effect control and ±100 the full control effect
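Parasite growth measured via integrated firefly luciferase reporter in P. falciparum. Infected erythrocytes at 2% hematocrit, 0.05% parasitemia final were treated 96 hours at 37 C under 5% CO2, and luminescence was read.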
NS1 function inh: inhibitors of influenza NS1 protein function; Potency, µM (top dose mostly 46.1 µM), without a hit: top-dose activity, positive = more growth; 270,000 tested, 0.4% active; calls by dose curve; further: potency means the concentration at half of the fitted maximal effect; actives are rising curves; nearly all actives have a fitted effect of over 50% in size
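Compounds were scored for reversing the slow growth caused by influenza A NS1 in S. cerevisiae, measured by optical density at 600 nm. Assay medium contained 2% galactose at pH 6.0; NS1-free yeast of the same strain were the positive control.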
Pf growth 48h: P. falciparum growth inhibition at 48 hours (one generation); 310,000 tested, 5.9% active; Potency, µM (highest dose often 28.7 µM), for the others: at the highest dose activity change, negative = inhibition, actives largely listed as inhibitors; P. falciparum luciferase growth in erythrocytes, 48 h; further: potency means the concentration at half of the fitted maximal effect; on the % scale 0 is the no-effect control and ±100 the full control effect
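Here the parasites carry a stable luciferase gene and grow inside erythrocytes in Albumax-based RPMI medium with compound for one erythrocytic cycle. Activity is scored as loss of luminescent signal.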
Sm TGR block: blocks Schistosoma mansoni thioredoxin glutathione reductase | purified TGR, DTNB reduction, TNB absorbance 405 nm | Potency, µM (doses to about 114 µM), without a hit: at the top dose activity change, negative = inhibition, hits mostly inhibitors | 360,000 tested, 3% active; further: potency means the concentration at half of the fitted maximal effect; on the % scale 0 is the no-effect control and ±100 the full control effect; nearly all actives have a fitted effect of over 60% in size
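TGR 20 nM + NADPH 100 uM (dispensed conc.), cpd preinc 15 min RT; start with NADPH (500 uM addition) then DTNB (15 mM addition). Kinetic TNB absorbance, 405 nm filter. Four-parameter Hill fit across titration.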
Cycloheximide cs: counter-screen hit for Shiga toxin inhibitors, cycloheximide; cell reporter, cycloheximide protein synthesis inhibition counterscreen; max response, %; 300,000 tested, 12% active; in the data active means max response mostly above about 13%, no sharp cut-off; inactive means mostly below about 14%; further: read at 38.3 µM for the half of the compounds with a filed dose; 0% is about no effect
Shiga toxin inh: inhibitors of Shiga toxin in Vero cells; Vero cells, Shiga toxin protein synthesis inhibition reporter; inhibition, % at 38.7 µM; 290,000 tested, 9.2% active; AID 2315; in the data active means inhibition mostly above about 28%, no sharp cut-off; inactive means mostly below about 43%; further: 0% is about no effect
* marks the source's active call; other numbers are inactive results; i = inactive; u = inconclusive; x = no result shown. Unless noted, the call rests on the fitted dose curve; in most records, active means well fitted curve in the direction sought with a large enough effect; inconclusive means small, poorly fitted or top-dose-only effect, or another doubt; inactive means no such curve, though single readings can be large; an effect the other way counts as inactive or inconclusive.

SMILES	Pf growth 96h	NS1 function inh	Pf growth 48h	Sm TGR block	Cycloheximide cs	Shiga toxin inh
CC(=O)c1ccc(OCCCC(=O)Nc2cc(S(=O)(=O)N3CCCCC3)ccc2C)cc1	13µM*	x	u	0%	x	x
Cc1ccc(-c2cc(Cc3ccccc3)c(=O)[nH]n2)cc1	0%	3%	8%	7%	11	34
N#C/C(=C\c1cccc([N+](=O)[O-])c1)c1ccccn1	23%	4%	3%	-35%	28*	55*
Cc1ccccc1CN1c2ccccc2-c2nc(SCC(=O)NCc3ccccc3)ncc2S1(=O)=O	x	x	x	-10%	x	x
CC(C)NC(=O)NC(=O)COC(=O)c1ncc(Cl)c(Cl)c1Cl	-1%	x	-1%	-2%	1	29
COc1cccc(/C=C/C(=O)c2ccc3c(c2)OCCO3)c1OC	0%	-8%	75%	7%	47*	x
CC(NC(=O)c1ccc(Cl)c(Cl)c1)c1ccc(-c2ccccc2)cc1 (centres undefined)	12%	-5%	8%	5%	-6	-3
CCCCn1c(N)c(N(CCC(C)C)C(=O)c2cc(Cl)nc3ccccc23)c(=O)[nH]c1=O	u	x	-28%	-4%	x	x
Cc1cccc(OCc2nc3ccccc3n2C)c1	35%	-44%	65%	-2%	37*	29*
COc1ccccc1CNC(=O)Cc1ccc(C)cc1	u	-5%	20%	-1%	25*	38
Oc1c(C(c2ccc(Cl)cc2Cl)N2CCN(c3ccccc3)CC2)sc2nc(-c3ccco3)nn12 (centres undefined)	x	x	x	-2%	x	x
COC(=O)c1cc2n3ccccc3c(C)c(-c3ccccc3)c-2c1C(=O)OC	9.3µM*	21%	x	-37%	-6	-8
O=C(CSc1nnc(-c2ccncc2)n1Cc1ccco1)N1c2ccccc2Sc2ccc(Cl)cc21	120%	23%	-10%	45µM*	-2	5
COc1ccc(-c2nc3ccc(N4CCN(C)CC4)cc3c(=O)[nH]2)cc1	52%	-2%	u	7%	20	58
CCC(c1nnnn1Cc1ccco1)N(Cc1ccccc1OC)Cc1cc2cc(C)ccc2[nH]c1=O (centres undefined)	u	-26%	1.5µM*	-21%	1	-7
CC(=O)N1CCN(c2ccc(NC(=O)c3cccc(Cl)c3)cc2)CC1	0%	-13%	98%	-2%	31*	73*
O=C1CC(NS(=O)(=O)c2ccc([N+](=O)[O-])cc2)CN1c1ccc(Cl)cc1 (centres undefined)	-26%	x	-2%	-1%	x	x
O=C(CCOc1ccccc1)Nc1ccnn1C1CCN(Cc2ccccc2)CC1	u	0%	-11%	-22%	-2	-9
CC(NC(=O)c1c2c(nc3ccccc13)C(=O)N(C1CCCCC1)C2)c1ccccc1 (centres undefined)	x	x	x	0%	x	x
Cc1ccc2c(c1)C(=O)OC(C(=O)Nc1ncc(Cc3ccc(C(C)C)cc3)s1)C2 (centres undefined)	x	x	x	8%	x	x
COc1ccc(C(O)C(CN2CCOCC2)c2ccccc2)cc1 (centres undefined)	9.3µM*	11%	u	1%	6	23
COc1cccc(C=Nc2ccc3c(c2)OCCO3)c1O	u	u	67%	-5%	75*	107*
CSCC[C@H](NC(=O)[C@H](CCC(N)=O)NC(=O)[C@H](CCCCN)NC(=O)[C@H](CCCNC(=N)N)NC(=O)[C@H](Cc1ccc(O)cc1)NC(=O)[C@H](CCCNC(=N)N)NC(=O)[C@H](CO)NC(=O)[C@H](Cc1ccc(O)cc1)NC(=O)[C@H](CO)NC(=O)[C@H](CC(=O)O)NC(=O)[C@@H](NC(=O)[C@@H](N)Cc1ccccc1)[C@@H](C)O)C(=O)N[C@@H](C)C(=O)N[C@H](C(=O)N[C@@H](CCCCN)C(=O)N[C@@H](CCCCN)C(=O)N[C@@H](Cc1ccc(O)cc1)C(=O)N[C@@H](CC(C)C)C(=O)N[C@@H](C)C(=O)N[C@@H](C)C(=O)N[C@H](C(=O)N[C@@H](CC(C)C)C(=O)NCC(=O)N[C@@H](CCCCN)C(=O)N[C@@H](CCCNC(=N)N)C(=O)N[C@@H](Cc1ccc(O)cc1)C(=O)N[C@@H](CCCCN)C(=O)N[C@@H](CCC(N)=O)C(=O)N[C@@H](CCCNC(=N)N)C(=O)N[C@H](C(=O)N[C@@H](CCCCN)C(=O)N[C@@H](CC(N)=O)C(=O)N[C@@H](CCCCN)C(N)=O)C(C)C)C(C)C)C(C)C	x	x	x	x	-9	-11
O=C(/C=C/c1cccc(Br)c1)NCC1CCCCC1	u	-13%	24%	11%	6	16
COc1cc(OC)cc(-c2nc3n(n2)C(c2ccccc2F)C(C(=O)Nc2cccnc2)=C(C)N3)c1 (centres undefined)	x	x	x	5%	x	x
SMILES	Pf growth 96h	NS1 function inh	Pf growth 48h	Sm TGR block	Cycloheximide cs	Shiga toxin inh
Cc1cc(C)c2c(c1)SC1=NC(c3ccccc3)(C(F)(F)F)NC(=O)N12 (centres undefined)	51%	-57%	u	4%	24*	36
CCOC(=O)C1=C(O)CSC1=Nc1ccc(Cl)cc1	10µM*	-4%	10µM*	0%	6	21
Cc1nc(COc2ccccc2Cl)sc1-c1ccnc(N)n1	30%	-2%	20%	-1%	19*	49*
Cc1cc(C)cc(C(=O)N2CCN(c3ccccn3)CC2)c1	12µM*	-3%	6%	5%	1	-6
COc1ccc(NC(=O)c2cc3ccc(O)cc3o/c2=N\O)cc1	-15%	9%	217%	-4%	15*	24
COc1ccc(CNC(=O)C(C)n2nc(C)c3c(C)n(-c4ccc(C)cc4)nc3c2=O)cc1 (centres undefined)	-2%	-2%	13µM*	0%	3	-5
Cc1cc(NC(=O)CSc2nnc3ccc(-c4ccc(F)cc4)nn23)no1	-2%	x	-32%	-5%	x	x
COC(=O)c1ccc(OC(=O)N2CCOCC2)cc1	3%	-3%	41%	3%	-2	x
CCOC(=O)c1sc(N=NC2=C(O)CCCC2=O)c(C(=O)OCC)c1C	57%	x	0%	-16%	18*	16
CCn1nc(C)c(Br)c1C(=O)Sc1ccccc1Cl	18%	-1%	17%	8.9µM*	-3	-3
Fc1cccc(NC(=S)NC2CCCCCCC2)c1	80%	-106%	u	-5%	35*	75*
Cc1ccc(Cn2c(-n3nc(C)cc3C)nc3c2c(=O)[nH]c(=O)n3C)cc1	15%	-8%	u	1%	-2	-8
CNc1ccc(Br)cc(C(=O)/C=C/c2ccc(Cl)cc2Cl)c1=O	u	3%	u	3.5µM*	2	-4
CCOc1ccc(NC(=O)NCc2cccnc2)cc1	u	-1%	34%	16%	-3	18
CC(C)C(c1nnnn1C1CCCC1)N1c2ccccc2CC1C (centres undefined)	u	-13%	3.7µM*	7%	-1	2
O=C1CC(C(=O)Nc2cccc(F)c2)n2ncnc2N1 (centres undefined)	64%	x	6%	4%	6	-9
COc1ccc(S(=O)(=O)N2CCC(C(=O)Nc3ccccc3N3CCCCC3)CC2)cc1OC	8.3µM*	10%	0%	-5%	3	-2
Cc1ccc(-c2nnc(NCc3nc4ccccc4[nH]3)c3ccccc23)cc1S(=O)(=O)N1CCCCC1	13µM*	u	u	0%	-3	8
O=C(Nc1ccccc1)c1ccccc1NC(=O)C1CCCCC1	76%	9%	-24%	4%	-3	-1
CCOc1ccc(N(CC(=O)NCCc2ccc(Cl)cc2)S(=O)(=O)c2c(C)[nH]c(=O)[nH]c2=O)cc1	u	x	-18%	0%	-2	-2
COc1ccc(NC2CCCN(C(=O)c3ccc4[nH]c(C)c(C)c4c3)C2)cc1 (centres undefined)	13µM*	0%	u	-11%	-2	-13
CCc1ccc(NC(=O)Cc2ccc(-n3cccc3)cc2)cc1	2.1µM*	16%	20%	2%	-6	-2
COc1ccc(/C=C/C(=O)c2ccc(O)cc2)cc1	117%	-39%	201%	-15%	37*	64*
c1ccc(OCCCc2nc(-c3ccccn3)no2)cc1	x	-10%	93%	u	34*	42*
Cc1cccc(-c2cccc(-c3cc(=O)oc4cc5c(cc34)OCO5)c2)c1	x	x	x	x	9	i
